The source of these data is PubChem BioAssay AID743449 (Broad Institute, 2014).

Out of some 9,900 compounds screened, about 90 (0.9%) were called active. Inconclusive results (about 2%) are left out. Many of the other results were omitted from the sample, so actives are more common in it than they were. Unmarked numbers belong to inactive results.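 How the source made its calls: active means mean normalized replicate activity at least 50 and at least half of replicates each reaching 50; inconclusive means only one of the two criteria met; inactive means neither criterion met.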

The nature of the assay: reduction of CTGF mRNA in DLD1 cells – DLD1 colon cancer cells, RT-qPCR, single point, primary screen (AID 743449).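 Further: 0% = neutral control wells and 100% = dasatinib control wells; higher means stronger suppression of CTGF expression like dasatinib.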 The following applies: 24 h, at 12.5 µM, stronger effect = higher value. For orientation: In qPCR the cycle at which signal appears reflects the starting amount.
As usually defined, the inhibition is the change of the read-out against control, counted positive when it falls. On to `CCC(=O)N1CC2(C1)[C@H](c1ccc(-c3ccc(F)cc3)cc1)[C@H](CO)N2C(C)=O`, for which the inhibition is 5.26%.

Consider `C/C=C/c1cccc(-c2nc(C(=O)N3CCCCC3)cc3c2[C@@H](CCO)N(C(=O)NC(C)C)C3)c1`, for which the inhibition was -19.7%.

Regarding `C[C@@H]1CCCCO[C@H](CN(C)Cc2ccc(C(=O)O)cc2)[C@@H](C)CN([C@@H](C)CO)C(=O)c2cc(N(C)C)ccc2O1`, the inhibition is -1.12%.

Consider `CO[C@@H](CN(C)S(=O)(=O)c1cccc(Cl)c1)[C@H](C)CN(C(=O)Nc1ccccc1F)[C@H](C)CO`, for which the inhibition is -17%. Under `Cc1cc(C(=O)Nc2ccc3c(c2)C(=O)N(C)[C@@H]2CC[C@@H](CC(=O)O)O[C@H]2CO3)no1` stands 8.49%. Under `CCCN1C[C@H](C)[C@H](OC)CN(C)C(=O)c2cc(NC(=O)Nc3cccc(F)c3)ccc2OC[C@@H]1C` stands 6.58%; under `COc1ccc(NC(=O)N2CCCCN3[C@@H](CO)[C@H](c4ccc(-c5ccccc5F)cc4)[C@@H]3C2)cc1`, 59.6% (active); under `CC(C)(C)S(=O)N1Cc2cc(C(=O)NCc3ccc4c(c3)OCO4)nc(-c3cccc(-c4cc5ccccc5o4)c3)c2[C@H]1CCO` (some centres undefined), 20.7%. The figure for `Cc1ccc(S(=O)(=O)N2CC[C@H]3[C@H](CO)Nc4ccc(-c5cccc(C(=O)N(C)C)c5)cc4[C@H]32)cc1` is 56.9% (active); for `CN(C)C(=O)c1cc2c(c(-c3cccc(C4=CCCCC4)c3)n1)[C@@H](CCO)N(S(C)(=O)=O)C2` it is -7.52%; for `O=C(Nc1ccc(F)cc1)N1C[C@@H]2[C@H](c3ccccc31)[C@@H](CO)N2Cc1ccccc1Cl` it is -18.1%. As for `C[C@@H]1CN([C@@H](C)CO)C(=O)Cc2cc(NC(=O)C3CCCCC3)ccc2O[C@@H]1CN(C)Cc1ccc(Cl)c(Cl)c1`, the inhibition is 50.3% (active). The figure for `COc1ccc(CN(C)C[C@H]2Oc3ccc(NC(=O)Nc4ccc5c(c4)OCO5)cc3CC(=O)N([C@@H](C)CO)C[C@@H]2C)cc1` is -64.7%. The figure for `C[C@H](CO)N1C[C@H](C)[C@@H](CN(C)C(=O)Nc2ccccc2)OCCCC[C@H](C)Oc2ccc(NC(=O)Nc3ccccc3)cc2C1=O` is 20%; for `NCC[C@@H]1CC[C@@H](NC(=O)NC2CCCCC2)[C@@H](CO)O1` it is 5.69%; for `Cc1ccc(S(=O)(=O)N2CC[C@@H]3[C@@H](CO)Nc4ccc(-c5cccc(C(=O)N(C)C)c5)cc4[C@@H]32)cc1` it is 4.93%.
